Measured values published in PubChem BioAssay (Tox21).
Where “and” joins values, the source holds several entries; their conditions need not be identical. Equal entries are not always repeated. Inconclusive results are not listed. Calls of active or inactive are those of the source. Unless noted, calls come from the whole dose curve; as a rule, active = well fitted curve in the direction sought with a large enough effect in the repeat runs; inconclusive = weak or mixed curves; inactive = no such curve, though single readings can be large; an effect the other way counts as inactive or inconclusive.

What was measured:
[1] = target: Thyrotropin receptor (Homo sapiens) (UniProt P16473); assay: qHTS assay to identify small molecule agonists of the thyroid stimulating hormone receptor (TSHR) signaling pathway (AID 1224843; calls by dose curve; note: nearly all actives have a fitted effect of over 45% in size; note: potency is the fitted concentration of half-maximal effect)
Method in brief: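 Using 15 concentrations per compound in triplicate, cAMP production was monitored in TSHR-HEK293 cells after 30 min compound incubation at RT; HTRF reagents followed, with fluorescence intensity recorded after 1 h.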

[2] = qHTS assay to identify small molecule agonists of the hypoxia (HIF-1) signaling pathway - cell viability counter screen (AID 1224844; calls by dose curve; note: nearly all actives have a fitted effect of over 50% in size)
Method in brief: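 Same wells as the HIF-1 reporter screen; ME-180 cells carrying HRE-bla, 17 hr treatment at 37C; CellTiter-Glo luminescence read after 30 min at room temperature.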

[3] = qHTS assay to identify small molecule agonists of H2AX (AID 1224845; active = well fitted activation curve with a large enough effect in the signal ratio in the repeat runs, not every such curve was filed as active; the % refers to the signal ratio)
Method in brief: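 Wild-type CHO-K1 cells plated overnight, then exposed 3 hr at 37C to compounds at 15 concentrations (0.76% DMSO). Lysed, then HTRF anti-pH2AX(S139)-cryptate/anti-H2AX-d2 detection after 24 hr at room temperature; emissions 665 and 620 nm.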

[4] = qHTS assay to identify small molecule agonists of the hypoxia (HIF-1) signaling pathway (AID 1224846; active = well fitted activation curve with a large enough effect in the signal ratio in the repeat runs, not every such curve was filed as active; the % refers to the signal ratio)
Method in brief: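 In ME-180 cells bearing an HRE-bla construct, 17 h treatment with DMSO-dissolved compounds at 37C was followed by CCF4-AM loading to quantify reporter induction.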

[5] = qHTS assay to identify small molecule antagonists of the estrogen related receptor (ERR) signaling pathway from Tox21 library (AID 1224848); note: nearly all actives have a fitted effect of over 50% in size; note: potency is the fitted concentration of half-maximal effect
Method in brief: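 Tox21 10K compounds in DMSO tested for ERR pathway antagonism in NTP's ERR cell line; 18 h, 37 C exposure; ONE-Glo luminescence.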

[6] = qHTS assay to identify small molecule agonists of the estrogen related receptor (ERR) signaling pathway from Tox21 library (AID 1224849; calls by dose curve; note: nearly all actives have a fitted effect of over 15% in size); settings: ERR reporter cell line, ONE-Glo luciferase, 18 h; at 92.4 µM (top of the series) unless noted
Method in brief: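 Reporter cells (ERR, NTP source) treated with Tox21 10K compounds 18 h, 37 C. Readout: ONE-Glo luminescence, 30 min RT.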

[7] = qHTS RealTime-Glo MT Cell Viability Assay in HepG2 cells - 24 hour (AID 1224867); note: nearly all actives have a fitted effect of over 50% in size
Method in brief: (§1)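 HepG2 cells were seeded at 600 cells/well together with NanoLuc luciferase and a cell-permeant prosubstrate, preincubated 5 h at 37 C/5% CO2, then pin-dosed with compounds in DMSO. Nonlytic luminescence from viable cells was read at each time point.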

[8] = qHTS RealTime-Glo MT Cell Viability Assay in HEK293 cells - 32 hour (AID 1224868); note: nearly all actives have a fitted effect of over 50% in size; note: potency is the fitted concentration of half-maximal effect
Method in brief: (§2)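 HEK293 cells were seeded at 600 cells/well together with NanoLuc luciferase and cell-permeant prosubstrate, preincubated 5 h at 37 C/5% CO2, then given compound in DMSO by pintool. Luminescence from viable-cell prosubstrate reduction was read repeatedly over 40 h.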

[9] = A CellTox Green Cytotoxicity Assay to monitor cytotoxicity in HEK293 cells - 0 hour (AID 1224869); note: nearly all actives have a fitted effect of over 50% in size; note: potency is the fitted concentration of half-maximal effect
Method in brief: (§3)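 Homogeneous no-lysis format: HEK293 cell suspension mixed with CellTox Green reagent, seeded, incubated 5 h at 37 C/5% CO2, then dosed by pintool with compound in DMSO.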

[10] = A CellTox Green Cytotoxicity Assay to monitor cytotoxicity in HEK293 cells - 40 hour (AID 1224871); note: nearly all actives have a fitted effect of over 45% in size; note: potency is the fitted concentration of half-maximal effect
Method in brief: as §3

[11] = qHTS RealTime-Glo MT Cell Viability Assay in HEK293 cells - 16 hour (AID 1224872)
Method in brief: as §2

[12] = qHTS RealTime-Glo MT Cell Viability Assay in HepG2 cells - 8 hour (AID 1224873); note: nearly all actives have a fitted effect of over 55% in size
Method in brief: (§4)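 HepG2 cells mixed with RealTime-Glo MT reagents (NanoLuc plus cell-permeant prosubstrate) were seeded at 600 cells/well, incubated 5 h at 37 C/5% CO2, then pinned with compounds in DMSO; nonlytic luminescence tracked viability during 40 h treatment.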

[13] = qHTS RealTime-Glo MT Cell Viability Assay in HEK293 cells - 40 hour (AID 1224874); settings: RealTime-Glo luminescence; max response: hits give low values; note: nearly all actives have a fitted effect of over 50% in size; note: potency is the fitted concentration of half-maximal effect
Method in brief: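 Measured as luminescence from the same continuously cultured HEK293 wells at successive time points (0, 8, 16, 24, 32, 40 h) after compound addition. Reagent present from seeding; dosing at 5 h; incubation 37 C.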

[14] = A CellTox Green Cytotoxicity Assay to monitor cytotoxicity in HEK293 cells - 24 hour (AID 1224875); note: nearly all actives have a fitted effect of over 45% in size; note: potency is the fitted concentration of half-maximal effect
Method in brief: as §3

[15] = A CellTox Green Cytotoxicity Assay to monitor cytotoxicity in HepG2 cells - 16 hour (AID 1224876); note: nearly all actives have a fitted effect of over 45% in size; note: potency is the fitted concentration of half-maximal effect
Method in brief: (§5)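 Fluorescent DNA-binding dye, 600 HepG2 cells/well, 5 h preincubation then compound in DMSO; same plates read at 0–40 h, 37 C.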

[16] = qHTS RealTime-Glo MT Cell Viability Assay in HepG2 cells - 32 hour (AID 1224877); note: nearly all actives have a fitted effect of over 55% in size
Method in brief: as §1

[17] = A CellTox Green Cytotoxicity Assay to monitor cytotoxicity in HepG2 cells - 24 hour (AID 1224878); note: nearly all actives have a fitted effect of over 45% in size; note: potency is the fitted concentration of half-maximal effect
Method in brief: as §5

[18] = qHTS assay to identify small molecule agonists of H2AX - cell viability counter screen (AID 1224847; calls by dose curve; note: top concentration of the series differs between compounds; nearly all actives have a fitted effect of over 30% in size)
Method in brief: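 Cells plated first: CHO-K1, 1000 per well in 10% FBS medium, incubated overnight at 37C. Then 15-point compound titration added (final DMSO 0.76%) for 3 hr. Finally CellTiter-Glo added and luminescence read.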

[19] = qHTS RealTime-Glo MT Cell Viability Assay in HepG2 cells - 40 hour (AID 1224870); note: nearly all actives have a fitted effect of over 50% in size
Method in brief: as §4

[20] = A CellTox Green Cytotoxicity Assay to monitor cytotoxicity in HepG2 cells - 40 hour (AID 1224879); note: nearly all actives have a fitted effect of over 40% in size; note: potency is the fitted concentration of half-maximal effect
Method in brief: as §5
% is set by controls: 0 for no effect and ±100 for the full control effect.

Chain of Thyrotropin receptor (Homo sapiens) (P16473 whole entry, looked up): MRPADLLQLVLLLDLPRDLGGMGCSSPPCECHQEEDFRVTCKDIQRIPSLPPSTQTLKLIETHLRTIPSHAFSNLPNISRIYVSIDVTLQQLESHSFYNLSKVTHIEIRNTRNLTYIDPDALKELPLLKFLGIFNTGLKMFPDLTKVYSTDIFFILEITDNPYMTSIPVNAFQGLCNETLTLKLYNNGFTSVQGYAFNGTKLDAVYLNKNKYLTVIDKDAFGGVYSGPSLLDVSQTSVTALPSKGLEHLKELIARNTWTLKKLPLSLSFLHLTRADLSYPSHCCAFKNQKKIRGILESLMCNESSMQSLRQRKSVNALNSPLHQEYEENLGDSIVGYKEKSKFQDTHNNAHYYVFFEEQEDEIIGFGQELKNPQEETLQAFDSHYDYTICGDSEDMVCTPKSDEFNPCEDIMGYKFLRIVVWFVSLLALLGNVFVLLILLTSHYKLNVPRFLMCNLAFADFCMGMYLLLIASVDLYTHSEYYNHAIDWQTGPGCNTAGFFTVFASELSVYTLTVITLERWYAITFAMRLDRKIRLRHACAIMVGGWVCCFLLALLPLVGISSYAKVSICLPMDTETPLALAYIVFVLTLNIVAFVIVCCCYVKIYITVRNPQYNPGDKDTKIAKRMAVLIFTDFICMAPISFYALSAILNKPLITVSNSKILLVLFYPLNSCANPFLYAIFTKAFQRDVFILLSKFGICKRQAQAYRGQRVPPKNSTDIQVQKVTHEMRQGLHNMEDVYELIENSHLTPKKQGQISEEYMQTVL

CCCCN=C=O
inactive: Potency [1] | Potency [2] | Potency [3] | outcome [4] | Potency [5] | activity change, positive = activation [6] 1.38% | Potency [7] | Potency [8] | Potency [9] | Potency [10] | Potency [11] | Potency [12] | max response [13] 2.49% | Potency [14] | Potency [15] | Potency [16] | Potency [17]

CC1CC(CC2CCC(N)C(C)C2)CCC1N (configuration not stated)
active: Potency [8] 55.8 µM | Potency [13] 55.8 µM
inactive: Potency [1] | Potency [2] | Potency [3] | outcome [4] | Potency [18] | Potency [7] | Potency [9] | Potency [19] | Potency [12] | Potency [15] | Potency [17] | Potency [20]

C=CCC1([C@H](C)CCC)C(=O)NC(=O)NC1=O
inactive: Potency [1] | Potency [2] | Potency [3] | outcome [4] | Potency [18] | Potency [7] | Potency [8] | Potency [9] | Potency [19] | Potency [10] | Potency [11] | Potency [12] | max response [13] -11.9% | Potency [15] | Potency [17] | Potency [20]

O=S(=O)(Cl)c1ccccc1
inactive: Potency [1] | Potency [2] | Potency [3] | outcome [4] | Potency [18] | Potency [7] | Potency [8] | Potency [9] | Potency [10] | Potency [11] | Potency [12] | max response [13] 11.8% | Potency [14] | Potency [15] | Potency [16] | Potency [17] | Potency [20]

ClCc1cccc(Cl)c1
inactive: Potency [1] | Potency [2] | Potency [3] | outcome [4] | Potency [5] | activity change, positive = activation [6] -9.7% [at 42.5 µM] | Potency [7] | Potency [8] | Potency [9] | Potency [19] | Potency [10] | Potency [11] | Potency [12] | max response [13] -0.225% | Potency [14] | Potency [15] | Potency [17] | Potency [20]

CCCN(CCCl)c1c([N+](=O)[O-])cc(C(F)(F)F)cc1[N+](=O)[O-]
active: Potency [1] 1.93 µM
inactive: Potency [2] | Potency [3] | outcome [4] | Potency [5] | activity change, positive = activation [6] -4.52% | Potency [7] | Potency [8] | Potency [9] | Potency [10] | Potency [12] | max response [13] 1.89% | Potency [15] | Potency [16] | Potency [17]

CC(C)O.CC(C)O.OCCN(CCO)CCO.OCCN(CCO)CCO.[Ti]
inactive: Potency [1] | Potency [2] | Potency [3] | outcome [4] | Potency [7] | Potency [8] | Potency [9] | Potency [19] | Potency [10] | Potency [11] | Potency [12] | max response [13] 16.3% | Potency [14] | Potency [15] | Potency [16] | Potency [17] | Potency [20]

NCCCNCCCN
inactive: Potency [1] | Potency [2] | Potency [3] | outcome [4] | Potency [18] | Potency [7] | Potency [8] | Potency [9] | Potency [11] | Potency [12] | max response [13] -7.03% | Potency [15] | Potency [16] | Potency [17]
active: Potency [10] 62.6 µM

CCCCCCC#N
inactive: Potency [1] | Potency [2] | Potency [3] | outcome [4] | Potency [18] | Potency [7] | Potency [8] | Potency [9] | Potency [19] | Potency [10] | Potency [11] | Potency [12] | max response [13] 1.28% | Potency [15] | Potency [16] | Potency [17] | Potency [20]

Brc1ccc(Oc2ccccc2)cc1
active: Potency [1] 1.25 µM | Potency [10] 44.7 µM and 21.9 µM
inactive: Potency [2] | Potency [3] | outcome [4] | Potency [5] | activity change, positive = activation [6] -18.4% and 0.436% | Potency [7] | Potency [8] | Potency [9] | Potency [19] | Potency [11] | Potency [12] | max response [13] 1.37% and 1.64% | Potency [15] | Potency [17] | Potency [20]

COc1nn(C(=O)NS(=O)(=O)c2ccccc2OC(F)(F)F)c(=O)n1C
inactive: Potency [1] | Potency [2] | Potency [3] | outcome [4] | Potency [5] | activity change, positive = activation [6] 1.4% | Potency [7] | Potency [8] | Potency [19] | Potency [11] | Potency [12] | max response [13] 12.6% | Potency [16]
active: Potency [9] 31.7 µM | Potency [10] 20 µM | Potency [14] 22.4 µM | Potency [15] 35.5 µM | Potency [17] 39.9 µM | Potency [20] 39.9 µM

CC/C(=N\OC/C=C/Cl)C1=C(O)CC(C2CCOCC2)CC1=O (configuration not stated)
inactive: Potency [1] | Potency [2] | Potency [3] | outcome [4] | Potency [5] | activity change, positive = activation [6] 0.742% | Potency [7] | Potency [8] | Potency [9] | Potency [10] | Potency [11] | Potency [12] | max response [13] 0.456% | Potency [14] | Potency [15] | Potency [16] | Potency [17] | Potency [20]

CCCC(Cn1cncn1)c1ccc(Cl)cc1Cl (configuration not stated)
inactive: Potency [1] | Potency [2] | Potency [3] | outcome [4] | activity change, positive = activation [6] -61.7% | Potency [7] | Potency [9]
active: Potency [5] 30.6 µM | Potency [8] 21.9 µM | Potency [13] 21.9 µM

O=[Se]=O
active: Potency [5] 30.4 µM | Potency [8] 17.3 µM | Potency [10] 24.4 µM | Potency [13] 17.3 µM | Potency [20] 19.4 µM
inactive: Potency [1] | Potency [2] | Potency [3] | outcome [4] | activity change, positive = activation [6] -51.4% [at 42.5 µM] | Potency [7] | Potency [9] | Potency [11] | Potency [12] | Potency [15] | Potency [17]

CNC(C)Cc1ccccc1OC (configuration not stated)
inactive: Potency [1] | Potency [2] | Potency [3] | outcome [4] | Potency [18] | Potency [7] | Potency [8] | Potency [9] | Potency [19] | Potency [10] | Potency [11] | Potency [12] | max response [13] 1.99% | Potency [14] | Potency [16] | Potency [17] | Potency [20]

CCOC(=O)CBr
inactive: Potency [1] | Potency [2] | Potency [3] | outcome [4] | Potency [18] | Potency [7] | Potency [9] | Potency [10] | Potency [12] | max response [13] -15% | Potency [14] | Potency [15] | Potency [16] | Potency [17]
